Test results from ChEMBL document CHEMBL2218924, “A broad activity screen in support of a chemogenomic map for kinase signalling research and drug discovery” (Biochem J, 2013).

Tests used:
[1] = molecular target: Ribosomal protein S6 kinase beta-1 (Homo sapiens) (UniProt P23443); conditions: at 1 µM
[2] = molecular target: Ribosomal protein S6 kinase beta-1 (Homo sapiens) (UniProt P23443); conditions: at 10 µM
[3] = molecular target: Serine/threonine-protein kinase Nek6 (Homo sapiens) (UniProt Q9HC98); conditions: at 1 µM
Chain of Serine/threonine-protein kinase Nek6 (Homo sapiens) (Q9HC98 whole entry): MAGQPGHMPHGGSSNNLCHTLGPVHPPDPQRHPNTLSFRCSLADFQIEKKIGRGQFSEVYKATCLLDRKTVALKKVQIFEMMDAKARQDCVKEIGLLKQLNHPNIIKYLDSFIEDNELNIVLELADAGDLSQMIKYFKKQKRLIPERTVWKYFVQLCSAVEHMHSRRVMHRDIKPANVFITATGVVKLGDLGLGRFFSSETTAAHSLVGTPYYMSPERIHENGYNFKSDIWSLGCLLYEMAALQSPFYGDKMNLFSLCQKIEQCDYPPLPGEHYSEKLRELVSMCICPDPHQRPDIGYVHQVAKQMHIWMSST

[4] = molecular target: Serine/threonine-protein kinase Nek6 (Homo sapiens) (UniProt Q9HC98); conditions: at 10 µM
[5] = molecular target: Serine/threonine-protein kinase Nek7 (Homo sapiens) (UniProt Q8TDX7); conditions: at 1 µM
Chain of Serine/threonine-protein kinase Nek7 (Homo sapiens) (Q8TDX7 whole entry, looked up): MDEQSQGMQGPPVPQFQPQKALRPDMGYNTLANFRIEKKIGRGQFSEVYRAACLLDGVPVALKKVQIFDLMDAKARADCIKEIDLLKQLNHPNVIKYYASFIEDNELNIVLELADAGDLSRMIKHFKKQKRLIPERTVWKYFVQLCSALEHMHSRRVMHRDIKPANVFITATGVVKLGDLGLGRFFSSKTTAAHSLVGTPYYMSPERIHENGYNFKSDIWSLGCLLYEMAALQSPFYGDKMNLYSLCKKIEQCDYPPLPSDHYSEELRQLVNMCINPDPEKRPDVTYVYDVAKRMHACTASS

[6] = molecular target: Serine/threonine-protein kinase Nek7 (Homo sapiens) (UniProt Q8TDX7); conditions: at 10 µM
[7] = molecular target: T1, Serine/threonine-protein kinase NLK (Homo sapiens) (UniProt Q9UBE8); conditions: at 1 µM
T1 sequence (whole entry): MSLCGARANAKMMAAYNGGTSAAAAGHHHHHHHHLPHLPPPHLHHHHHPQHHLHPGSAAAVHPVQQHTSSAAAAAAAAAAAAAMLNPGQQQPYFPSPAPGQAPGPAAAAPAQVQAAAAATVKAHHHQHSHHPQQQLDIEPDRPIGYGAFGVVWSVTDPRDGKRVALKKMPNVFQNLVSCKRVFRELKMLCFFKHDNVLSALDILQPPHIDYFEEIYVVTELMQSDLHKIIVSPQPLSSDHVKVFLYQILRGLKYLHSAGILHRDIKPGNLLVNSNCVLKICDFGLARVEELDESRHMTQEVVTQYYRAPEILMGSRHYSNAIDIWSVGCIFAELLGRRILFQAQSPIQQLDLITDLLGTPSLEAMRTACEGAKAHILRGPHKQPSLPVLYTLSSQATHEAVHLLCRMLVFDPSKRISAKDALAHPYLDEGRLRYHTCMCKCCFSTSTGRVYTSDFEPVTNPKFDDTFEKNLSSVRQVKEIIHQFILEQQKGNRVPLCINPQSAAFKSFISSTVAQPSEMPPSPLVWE

[8] = molecular target: T1, Serine/threonine-protein kinase NLK (Homo sapiens); conditions: at 10 µM
[9] = molecular target: Serine/threonine-protein kinase PAK 2 (Homo sapiens) (UniProt Q13177); conditions: at 1 µM
Chain of Serine/threonine-protein kinase PAK 2 (Homo sapiens) (Q13177 whole entry): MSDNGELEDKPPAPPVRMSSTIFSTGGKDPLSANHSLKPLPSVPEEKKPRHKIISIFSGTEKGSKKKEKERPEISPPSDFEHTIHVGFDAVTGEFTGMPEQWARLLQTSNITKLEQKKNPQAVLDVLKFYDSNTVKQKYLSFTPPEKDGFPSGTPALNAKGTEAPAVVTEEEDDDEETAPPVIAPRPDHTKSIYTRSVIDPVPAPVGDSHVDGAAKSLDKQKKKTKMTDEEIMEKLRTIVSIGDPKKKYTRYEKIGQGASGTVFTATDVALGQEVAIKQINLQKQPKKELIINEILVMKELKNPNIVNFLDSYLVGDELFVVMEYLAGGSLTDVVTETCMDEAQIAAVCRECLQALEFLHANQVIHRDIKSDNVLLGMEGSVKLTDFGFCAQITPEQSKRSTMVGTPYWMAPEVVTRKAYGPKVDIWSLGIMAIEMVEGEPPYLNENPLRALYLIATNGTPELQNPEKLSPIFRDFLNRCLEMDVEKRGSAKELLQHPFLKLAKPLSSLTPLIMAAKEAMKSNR

[10] = molecular target: Serine/threonine-protein kinase PAK 2 (Homo sapiens) (UniProt Q13177); conditions: at 10 µM

Chain of Ribosomal protein S6 kinase beta-1 (Homo sapiens) (P23443 whole entry, looked up): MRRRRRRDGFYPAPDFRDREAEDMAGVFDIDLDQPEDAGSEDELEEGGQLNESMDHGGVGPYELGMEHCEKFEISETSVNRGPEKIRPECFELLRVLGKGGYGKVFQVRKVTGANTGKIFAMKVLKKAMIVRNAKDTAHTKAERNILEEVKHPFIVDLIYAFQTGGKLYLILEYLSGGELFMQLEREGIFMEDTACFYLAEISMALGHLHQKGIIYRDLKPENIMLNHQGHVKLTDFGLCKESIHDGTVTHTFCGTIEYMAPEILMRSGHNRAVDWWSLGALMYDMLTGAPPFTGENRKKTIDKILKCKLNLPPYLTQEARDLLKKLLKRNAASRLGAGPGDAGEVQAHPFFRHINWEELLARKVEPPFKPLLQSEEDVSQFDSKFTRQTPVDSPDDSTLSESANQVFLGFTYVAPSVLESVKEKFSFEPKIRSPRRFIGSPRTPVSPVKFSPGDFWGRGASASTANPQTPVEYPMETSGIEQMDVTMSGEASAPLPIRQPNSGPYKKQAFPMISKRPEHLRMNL

| SMILES | residual activity [1] [%] | residual activity [2] [%] | residual activity [3] | residual activity [4] [%] | residual activity [5] | residual activity [6] | residual activity [7] [%] | residual activity [8] [%] | residual activity [9] [%] | residual activity [10] [%] |
| --- | --- | --- | --- | --- | --- | --- | --- | --- | --- | --- |
| CCC(=O)Nc1ccc2ncnc(Nc3cccc(Br)c3)c2c1 | 111 | 127 | 79% (inactive) | 110 | 89% (inactive) | 114% (inactive) | 91 | 64 | 110 | 84 |
| N#C/C(=C(\N)Sc1ccc(N)cc1)c1ccccc1C(F)(F)F | 68 | 56 | 113% (inactive) | 112 | 101% (inactive) | 90% (inactive) | 87 | 95 | 99 | 98 |
| Cc1ccc(NC2=CC(=O)c3sc(C)nc3C2=O)cc1 | 115 | 78 | 106% (inactive) | 104 | 109% (inactive) | 92% (inactive) | 86 | 85 | 93 | 92 |
| Cc1cncc2cccc(S(=O)(=O)N3CCCN(C(=O)CN)C[C@H]3C)c12 | – | – | 88% (inactive) | – | 88% (inactive) | 98% (inactive) | 90 | 86 | – | 82 |
| COc1ccc(CNc2nc(N(CCO)CCO)nc3c2ncn3C(C)C)cc1 | 74 | 49 | 107% (inactive) | 96 | 96% (inactive) | 86% (inactive) | 89 | 86 | 102 | 87 |
| O=C1c2ccccc2-[n+]2ccc3c([nH]c4ccccc43)c21 | 86 | 54 | 109% (inactive) | 104 | – | 101% (inactive) | 86 | 70 | 107 | 94 |
| Nc1n[nH]c2nnc(-c3c(-c4ccccc4)nn4ccccc34)cc12 | 112 | 100 | 107% (inactive) | 98 | 106% (inactive) | 106% (inactive) | – | 74 | 98 | 87 |
| Cc1cccc(-c2[nH]c(C(C)(C)C)nc2-c2ccc3c(c2)OCO3)n1 | 93 | 65 | 90% (inactive) | 107 | 94% (inactive) | 95% (inactive) | 94 | 87 | 103 | 91 |
| CCN(CC)C(=O)c1ccc(Nc2nc(OCC3CCCCC3)c3nc[nH]c3n2)cc1 | 58 | 17 | – | 95 | 98% (inactive) | 82% (inactive) | – | – | – | – |
| Cn1nc2c3c(cccc31)C(=O)c1ccccc1-2 | 70 | 62 | 108% (inactive) | 104 | 107% (inactive) | 86% (inactive) | – | 87 | 102 | 98 |
| O=C1Nc2ccccc2/C1=C1/Nc2ccccc2/C1=N\OCCC(O)CO (centres undefined) | 20 | 6 | 113% (inactive) | 113 | 104% (inactive) | – | – | 70 | 80 | 78 |
| COc1cc2ncnc(Nc3ccc(NC(=O)c4ccccc4)cc3)c2cc1OC | 67 | 38 | 103% (inactive) | – | – | 86% (inactive) | – | 97 | – | 89 |
| COc1cc2ncc(-c3ccccc3)nc2cc1OC | 63 | 47 | 80% (inactive) | 89 | – | – | 100 | 93 | – | – |
| N#CCCc1ccc2c(c1)-c1[nH]c3ccc([N+](=O)[O-])cc3c1CC(=O)N2 | – | – | – | – | – | – | – | 64 | 62 | 37 |
| c1ccc(-c2n[nH]c3c2oc2ccccc23)cc1 | – | – | 94% (inactive) | – | 94% (inactive) | – | – | 85 | – | – |
| O=C1NC(=O)/C(=C\c2ccc3nccnc3c2)S1 | 68 | 50 | 91% (inactive) | 96 | 100% (inactive) | 106% (inactive) | 89 | 55 | 102 | 75 |
| Cn1cnc2cc3c(Nc4cccc(Br)c4)ncnc3cc21 | 95 | 71 | 104% (inactive) | 104 | 100% (inactive) | 103% (inactive) | 93 | 73 | 93 | 90 |
| Cc1ccc(S(=O)(=O)/C=C/C#N)cc1 | 133 | 102 | 99% (inactive) | 108 | 114% (inactive) | 87% (inactive) | 101 | 92 | 107 | 98 |
| O=Nc1c(-c2c(O)[nH]c3ccccc23)[nH]c2ccccc12 | 37 | 13 | 91% (inactive) | 103 | 106% (inactive) | 102% (inactive) | 82 | 67 | 103 | 54 |
